Assay results reported in PubChem BioAssay (NCATS).
Results filed as inconclusive are left out. Unmarked numbers belong to inactive results. Calls come from the whole dose curve; as a rule, active = well fitted inhibition curve with a large enough effect; inconclusive = small, poorly fitted or top-dose-only effect, or effect the other way; inactive = flat fitted curve, though single readings scatter.

The compounds below were run against ATP-dependent 6-phosphofructokinase (Trypanosoma brucei brucei) (UniProt O15648) (assay: qHTS Assay to Find Inhibitors of T. brucei phosphofructokinase: hit validation (AID 492961;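 note: luminescence reports ADP formed as PFK phosphorylates fructose-6-phosphate with ATP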)). Settings: T. brucei PFK, ADP-Glo luminescence; series mostly up to 51.4 µM; activity change, negative = inhibition: at the top concentration.
Outline: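 Percent activity derived from corrected luminescence, normalized between 0x and 1x enzyme controls, then fitted to concentration-response curves. Conditions: 1.25 nM PFK, 0.1 mM ATP, 0.5 mM F6P, 45 min RT.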
% is set by controls: 0 for no effect and ±100 for the full control effect.

ATP-dependent 6-phosphofructokinase (Trypanosoma brucei brucei), sequence (O15648 whole entry, looked up): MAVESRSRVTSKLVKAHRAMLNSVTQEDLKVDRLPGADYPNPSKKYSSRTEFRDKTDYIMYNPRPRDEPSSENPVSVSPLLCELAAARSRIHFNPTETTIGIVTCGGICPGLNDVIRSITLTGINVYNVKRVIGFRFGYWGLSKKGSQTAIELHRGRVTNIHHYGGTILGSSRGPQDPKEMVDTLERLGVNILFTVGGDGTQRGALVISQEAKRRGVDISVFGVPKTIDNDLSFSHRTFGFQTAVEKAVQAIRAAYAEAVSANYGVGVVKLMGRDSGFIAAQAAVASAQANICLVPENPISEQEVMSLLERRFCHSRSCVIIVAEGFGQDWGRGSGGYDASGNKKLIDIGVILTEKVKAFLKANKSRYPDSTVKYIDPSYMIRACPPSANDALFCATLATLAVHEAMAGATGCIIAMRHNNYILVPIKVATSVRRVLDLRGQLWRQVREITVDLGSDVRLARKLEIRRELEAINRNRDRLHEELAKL

Structure (SMILES) | activity change, negative = inhibition
CC(C)NCC(O)c1ccc(NS(C)(=O)=O)cc1 (stereo unspecified) | 4.06%
C[C@@H](NCCCc1cccc(C(F)(F)F)c1)c1cccc2ccccc12 | -3.59%
COc1cc(NCc2ccc3nc(N)nc(N)c3c2C)cc(OC)c1OC | 6.46%
CCCCOc1ccc(CC(=O)NO)cc1 | 6.95% [at 24.3 µM]
OC(Cn1cncn1)(Cn1cncn1)c1ccc(F)cc1F | -0.0258%
Nc1ccc(S(=O)(=O)Nc2ccccn2)cc1 | 1.76% [at 24.3 µM]
COc1cccc(N(C)C(=S)Oc2ccc3c(c2)CCCC3)n1 | -5%
Nc1[nH]c(=O)ncc1F | -1.9% [at 24.3 µM]
CNC1CCCN(c2c(F)cc3c(=O)c(C(=O)O)cn(C4CC4)c3c2OC)C1 (stereo unspecified) | -2.25%
CCCc1cc(C(N)=S)ccn1 | -6.61%
CCc1c2c(nc3ccc(OC(=O)N4CCC(N5CCCCC5)CC4)cc13)-c1cc3c(c(=O)n1C2)COC(=O)[C@]3(O)CC | -3.52%
